From PubChem BioAssay (NCATS)
Records with an inconclusive call do not appear. Calls of active or inactive are those of the source. The call rests on the fitted dose curve; in most records, active means well fitted inhibition curve with a large enough effect; inconclusive means small, poorly fitted or top-dose-only effect; inactive means no such curve, though single readings can be large or run the other way. Peptide text beside a SMILES is read from it.

experiment: Primary qHTS for small molecule stabilizers of the endoplasmic reticulum resident proteome: Secreted ER Calcium Modulated Protein (SERCaMP) assay (AID 1508630); conditions: SH-SY5Y GLuc-SERCaMP (Gaussia luciferase released on ER calcium loss) secretion, thapsigargin, luminescence; series mostly up to 38.4 µM
Method in brief: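 GLuc-SERCaMP-expressing SH-SY5Y cells, pretreated 16 h with compound, are challenged with thapsigargin to empty ER calcium stores; after 4 h, coelenterazine is added directly to the medium and luminescence is imaged.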
On the % scale 0 is the no-effect control and ±100 the full control effect.

Row | SMILES | outcome | activity change, negative = inhibition
1 | CCOC(=O)C1=CC2(CC)CCCN3CCc4c(n1c1ccccc41)C32 (centres undefined) | inactive | –
2 | CC(=O)N[C@@H](CC(=O)O)C(=O)N[C@@H](CCC(=O)O)C(=O)O (Ac-Asp-Glu-OH) | inactive | –
3 | COC(=O)C1=CO[C@@H](O[C@@H]2O[C@H](CO)[C@@H](O)[C@H](O)[C@H]2O)[C@@H]2[C@@H](C)[C@@H](O)C[C@H]12 | inactive | –
4 | CC(C)N=c1cc2n(-c3ccc(Cl)cc3)c3ccccc3nc-2cc1Nc1ccc(Cl)cc1 | inactive | –
5 | Cc1ccc(Sc2cncc3sc(C(N)=O)cc23)cc1 | inactive | –
6 | CC1=C(/C=C/C(C)=C/C=C/C(C)=C/CO)C(C)(C)CCC1 | inactive | –
7 | O=C(O)CC/C=C\CC[C@H]1[C@@H](N2CCCCC2)[C@@H](O)C[C@@H]1OCc1ccc(-c2ccccc2)cc1 | inactive | –
8 | CCCCC/C=C\C/C=C\CCCCCCCC(=O)O | – | -23.8% [at 3.88 µM] (inactive)
9 | Cc1cc(/C=C/c2ccc3cc(N(C)C)ccc3[n+]2C)c(C)n1-c1ccccc1 | inactive | –
